The assay can be described thus: p53 small molecule agonists, cell-based qHTS assay (AID 1963582). A digest of the protocol: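 Read-out is beta-lactamase FRET fluorescence after 2 h at room temperature with LiveBLAzer B/G substrate. p53 response element-bla cells were treated 16 h at 37 C with compounds in DMSO, added 5 h after seeding.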
A general note: Quantitative high-throughput screening tests each substance at several concentrations.

Records with an inconclusive call do not appear. Where a call stands in place of a potency, no number is given. Unmarked numbers belong to inactive results. Calls of active or inactive are those of the source. Calls follow the shape of the dose curve; as a rule, active = well fitted activation curve with a large enough effect in the signal ratio in the repeat runs (not every such curve was filed as active); inconclusive = weak or mixed curves; inactive = flat fitted curve, though single readings scatter; the % refers to the signal ratio.

As for `O=C(O)/C=C/c1ccccc1`, the Potency entry is “inactive”.

Regarding `O=C(CCS)OCC(COC(=O)CCS)(COC(=O)CCS)COC(=O)CCS`, the Potency entry was “inactive”.

In the case of `Cc1ccc(C(C)NC(=O)[C@@H](NC(=O)OC(C)C)C(C)C)cc1` (stereo partly drawn), the Potency result was “inactive”.

For the compound `C=C[Si](OC(=C)C)(OC(=C)C)OC(=C)C`, the Potency entry was “inactive”.

With `CN1CCc2cccc3c2[C@H]1Cc1ccc(O)c(O)c1-3`, the Potency result is “inactive”.

On to `CCOCCOC(=O)/C=C/c1ccc(OC)cc1`, for which the Potency result is “inactive”.

`Oc1ccc(/C=C/c2cc(O)cc(O)c2)cc1`: the Potency entry was “inactive”.

As to `C=CCOCC(O)CO` (stereo not drawn), the Potency result was “inactive”.

As for `COc1ccccc1/C=C/C=O`, the Potency result is “inactive”.

Consider `CCNc1cc(O)ccc1C`, for which the Potency entry is “inactive”.

As to `COc1ccc(Br)c(C)c1`, the Potency result is “inactive”.

Turning to `CCCCCCCCCCCCCCCC(=O)OC`, the activation is -4.84% [at 13.5 µM].

On to `COc1ccc(NC(C)=O)cc1`, for which the Potency result is “inactive”.

On to `C[C@@H]1O[C@@H](OC[C@H]2O[C@@H](Oc3c(-c4ccc(O)c(O)c4)oc4cc(O)cc(O)c4c3=O)[C@H](O)[C@@H](O)[C@@H]2O)[C@H](O)[C@H](O)[C@H]1O`, for which the Potency entry was “inactive”.

Turning to `COCCCOc1cc(C[C@@H](C[C@H](N)[C@@H](O)C[C@H](C(=O)NCC(C)(C)C(N)=O)C(C)C)C(C)C)ccc1OC`, the Potency result was “inactive”.

Consider `O=c1cc(CO)occ1O`, for which the Potency entry was “inactive”.

Consider `CC(C)(C)NCC(O)c1ccc(O)c(CO)c1` (stereo not drawn), for which the Potency entry is “inactive”.

For `CCCCCCCCCCCCCCCCCCOCC(O)CO` (stereo not drawn), the Potency entry was “inactive”.

Turning to `OCc1c2ccccc2cc2ccccc12`, the Potency entry was “inactive”.

With `C=CCS(=O)(=O)O`, the Potency result is “inactive”.

In the case of `O=C1C(c2[nH]c3ccc(S(=O)(=O)O)cc3c2O)=Nc2ccc(S(=O)(=O)O)cc21`, the Potency entry was “inactive”.

For the compound `CCN(CCO)c1cccc(C)c1`, the Potency entry was “inactive”.

On to `O=C(NCC1CCCCN1)c1cc(OCC(F)(F)F)ccc1OCC(F)(F)F` (stereo not drawn), for which the Potency entry was “inactive”.

For the compound `CCCCCCCCCCCC(=O)OCC(C)OC(=O)CCCCC(=O)O` (stereo not drawn), the Potency entry was “inactive”.

For the compound `Cc1onc(-c2ccccc2)c1C(=O)Cl`, the Potency result is “inactive”.

On to `CC(=O)c1sc(C)nc1C`, for which the Potency result was “inactive”.

Take `COc1cc(C(=O)N2CCOCC2)cc(OC)c1OC`: the Potency entry was “inactive”.

In the case of `Cc1cccc(Cl)c1`, the Potency entry is “inactive”.

For `CC(C)(C)S`, the Potency result is “inactive”.

In the case of `O=C(O)CNC(=O)c1ccccc1I`, the Potency result was “inactive”.

As to `Nc1c(Br)cc([N+](=O)[O-])cc1Br`, the Potency result is “inactive”.

As to `CC(=O)OC/C=C/c1ccccc1`, the Potency result was “inactive”.

`CN/C(=C\[N+](=O)[O-])NCCSCc1ccc(CN(C)C)o1`: the Potency entry is “inactive”.

Consider `CCc1ccc(C)nc1`, for which the Potency entry is “inactive”.

`CC(=O)N(c1onc(C)c1C)S(=O)(=O)c1ccc(N)cc1`: the Potency entry was “inactive”.

For `CN(C)c1ccc(Cc2ccc(N(C)C)cc2)cc1`, the Potency entry was “inactive”.

Take `CC1CNCC(C)O1` (stereo not drawn): the Potency entry was “inactive”.

Consider `CC(=O)c1ccccc1N`, for which the Potency entry was “inactive”.

As for `CCOC(=O)n1ccn(C)c1=S`, the Potency result is “inactive”.

Regarding `COC(=O)c1cc(Cl)ccc1OC`, the Potency entry was “inactive”.

As to `CC(C)S`, the Potency entry is “inactive”.

`CCOC(=O)C(C)C(C)=O` (stereo not drawn): the Potency result is “inactive”.

Turning to `Nc1cc(S(=O)(=O)O)ccc1S(=O)(=O)O`, the Potency entry was “inactive”.

Regarding `Nc1cc(=O)[nH]c(N)n1`, the Potency result is “inactive”.

As for `NCC1(Cc2noc(=O)[nH]2)CCCCC1`, the Potency entry was “inactive”.

In the case of `CCCCC/C=C/C=C/C=O`, the Potency result is “inactive”.

On to `C=CC(=O)NCOCC(C)C`, for which the Potency result is “inactive”.

For the compound `CC(C)C1CCC(O)CC1` (stereo not drawn), the Potency entry is “inactive”.

The values are drawn from PubChem BioAssay (Tox21).
